Inconclusive results are not listed. Activity calls are given as the source filed them. Calls follow the shape of the dose curve; as a rule, active = well fitted cell-killing curve with a large enough effect in the repeat runs; inconclusive = weak or mixed curves, or effect the other way; inactive = flat fitted curve, though single readings scatter.

A short description of the assay: qHTS assay to identify small molecule antagonists of the retinoid acid receptor (RAR) signaling pathway - cell viability counter screen (AID 1159551). Also: nearly all actives have a fitted effect of over 35% in size. The conditions noted are these: C3RL4 cells viability, ATP luminescence (CellTiter-Glo), 6 h; series mostly up to 92.4 µM. The text has this: U.S. Tox21 Program National Center for Advancing Translational Sciences [NCATS] NIH Chemical Genomics Center [NCGC] U.S. Environmental Protection Agency [EPA] National Institutes of Environmental Health Sciences [NIEHS] National Toxicology Program [NTP] U.S. Food and Drug Administration [FDA] Tox21 Assay Overview: All-trans Retinoic acid (atRA) is the potent natural metabolite of retinol and plays an important role in normal embryonic development and maintenance of cellular phenotype in adult animals. atRA is the activating ligand for the retinoic acid receptors (RARs) which form heterodimers with retinoid X receptors (RXRs) on the retinoic acid response element (RARE). Through activation of the RAR/RXRs nuclear receptors, atRA regulates the transcription of a large number of protein-coding genes and regulatory RNAs. Intracellular levels of atRA are controlled by the retinol signaling pathway (RSP) that regulates the biosynthesis and catabolism of atRA to maintain physiological levels. Chemicals that interfere with the RSP can cause abnormal intracellular levels of atRA and therefore are potential developmental toxicants. To assess compounds for the potential adverse effect on embryonic development through interfering with retinol signaling, a cell-based RARE luciferase reporter gene assay was used. C3RL4 cell line (OARSA/CFSAN/FDA, Laurel, MD) was used to screen Tox21 10K compound library for identifying inhibitors of the RSP. Also cytotoxicity was assessed by determining the viability of cells based on the quantitation of ATP.
Tox21 Assay Protocol Summary: C3RL4 cells were seeded at 1,000/well in 4 uL of assay medium into white solid 1,536-well tissue culture plates (Greiner Bio-One North America Inc. Monroe, NC) using a Multidrop Combi (Thermo Scientific, Waltham, MA) dispenser. After incubation at 37 C and 5% CO2 for an overnight, 23 nL of compounds dissolved in DMSO, positive control or DMSO only were transferred by a Pintool station (Kalypsys, San Diego, CA). One ul of 1 uM (final concentration) of Retinol was added right after the compound addition by using a Flying Reagent Dispenser (FRD) (Aurora Discovery, San Diego, CA). After 6 hr incubation at 37 C and 5% CO2, 5 uL of CellTiter-Glo reagent (Promega Corporation, Madison, WI) was added to each assay plate using an FRD. Luminescence was quantified on a ViewLux plate reader (PerkinElmer, Waltham, MA) after 30 min incubation at room temperature.
Background: In qHTS, concentration-response curves come from the screen itself.
Regarding `O=C1CN(/N=C/c2ccc([N+](=O)[O-])o2)C(=O)N1`, the call was inactive.

Take `Cc1cc(=O)n(-c2ccccc2)n1C`: the compound was called inactive.

For `CNC[C@H](O)c1cccc(O)c1`, the call was inactive.

Turning to `N=C(N)c1ccc(OCCCCCOc2ccc(C(=N)N)cc2)cc1`, the compound was classed as inactive.

`CC(C)(Oc1ccc(C2CC2(Cl)Cl)cc1)C(=O)O` (stereo not given): the outcome was inactive.

In the case of `CC(=O)Nc1nnc(S(N)(=O)=O)s1`, the compound was classed as inactive.

`NS(=O)(=O)c1cc(C(=O)O)c(NCc2ccco2)cc1Cl`: the result was inactive.

As to `COc1c2occc2cc2ccc(=O)oc12`, the compound was called inactive.

With `Nc1ccc(C(=O)O)cc1`, the outcome was inactive.

In the case of `O=C(O)C(=O)O`, the call was inactive.

Take `Cc1cc(=O)[nH]c(=S)[nH]1`: the result was inactive.

For the compound `O=C(O)/C=C\C(=O)O`, the outcome was inactive.

`C/C=C/c1ccc(OC)cc1`: the call was inactive.

On to `NC(N)=O`, for which the result was inactive.

For the compound `CC(O)CO` (stereo not given), the compound was called inactive.

On to `Nc1ccc(O)c(C(=O)O)c1`, for which the compound was called inactive.

In the case of `Cc1ccc(C)c(OCCCC(C)(C)C(=O)O)c1`, the compound was called inactive.

Regarding `OC(Cn1cncn1)(Cn1cncn1)c1ccc(F)cc1F`, the compound was classed as inactive.

On to `Cc1ccc(S(=O)(=O)NC(=O)NN2CCCCCC2)cc1`, for which the result was inactive.

On to `NC(=O)NC1NC(=O)NC1=O` (stereo not given), for which the call was inactive.

With `O=c1ccc2ccccc2o1`, the call was inactive.

As to `CC1(C)[C@@H]2CC[C@@]1(C)C(=O)C2`, the call was inactive.

As for `CCOc1ccc(NC(=O)CC(C)O)cc1` (stereo not given), the compound was classed as inactive.

Turning to `CC(O)CN(CCN(CC(C)O)CC(C)O)CC(C)O` (stereo not given), the compound was classed as inactive.

Regarding `O=C(O)CCCCCCCC(=O)O`, the outcome was inactive.

Turning to `CC(O)C(=O)O` (stereo not given), the compound was called inactive.

Take `CCC1(c2ccccc2)C(=O)NCNC1=O`: the result was inactive.

Turning to `Cc1ccccc1C(OCCN(C)C)c1ccccc1` (stereo not given), the call was inactive.

`NNC(=O)c1ccncc1`: the compound was classed as inactive.

On to `NC(=O)c1ccccc1O`, for which the call was inactive.

`C[C@]12C=CC(=O)C=C1CC[C@@H]1[C@@H]2[C@@H](O)C[C@@]2(C)[C@H]1CC[C@]2(O)C(=O)CO`: the outcome was inactive.

In the case of `O=C(O)c1cccc([N+](=O)[O-])c1`, the compound was called inactive.

As for `O=C1NC(=O)c2ccccc21`, the compound was called inactive.

With `O=C(O)c1cccnc1`, the call was inactive.

In the case of `O=S(=O)(O)c1ccc2cc(O)ccc2c1`, the compound was classed as inactive.

`OCCc1ccccc1`: the compound was classed as inactive.

Turning to `Oc1ccc(/C=C/c2cc(O)cc(O)c2)cc1`, the outcome was inactive.

In the case of `O=C(c1ccccc1)c1ccccc1`, the result was inactive.

Take `NC(N)=NC(=O)c1nc(Cl)c(N)nc1N`: the result was inactive.

Take `O=C(O)CCC(=O)O`: the result was inactive.

The values above are taken from PubChem BioAssay (Tox21).
